Results published in the supplement of paper PMC6411743.
± gives the standard deviation of the averaged measurements. About 5,400 targets were measured; listed, in parts, are those with the largest changes and a random draw of the rest.

Key:
Assay in all cases: NP40-soluble protein abundance relative to vehicle (solubility fold change) (ratio); higher = more soluble protein in presence of GTP
GLA = molecular target: T1, GLA (UniProt P06280)
T1 sequence (whole entry): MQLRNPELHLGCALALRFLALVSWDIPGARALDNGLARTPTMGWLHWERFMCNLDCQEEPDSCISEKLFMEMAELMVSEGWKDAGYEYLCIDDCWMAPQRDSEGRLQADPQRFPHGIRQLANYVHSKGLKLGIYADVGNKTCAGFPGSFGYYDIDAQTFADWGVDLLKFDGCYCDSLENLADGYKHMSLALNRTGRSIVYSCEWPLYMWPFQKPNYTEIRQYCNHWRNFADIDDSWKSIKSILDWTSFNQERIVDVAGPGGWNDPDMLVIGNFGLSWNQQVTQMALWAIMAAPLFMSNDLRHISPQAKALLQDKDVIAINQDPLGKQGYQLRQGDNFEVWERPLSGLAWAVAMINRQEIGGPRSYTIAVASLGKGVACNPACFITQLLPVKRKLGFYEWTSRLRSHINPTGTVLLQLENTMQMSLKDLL
In short: (§1)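 In three independent experiments, Jurkat crude lysate made by Dounce homogenisation was treated for 10 min at room temperature and then 3 min at 37 °C with eight concentrations ranging from 0.1 to 10 mM. It was then solubilised with 0.8% NP40 plus benzonase for 60 min at 4 °C and ultracentrifuged. The supernatant was TMT-labelled for LC-MS/MS, and each value is the fold change against the detergent-processed vehicle for the same replicate, using vsn-normalised intensities.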

SEC24A = molecular target: T2, SEC24A (UniProt O95486)
T2 sequence (whole entry): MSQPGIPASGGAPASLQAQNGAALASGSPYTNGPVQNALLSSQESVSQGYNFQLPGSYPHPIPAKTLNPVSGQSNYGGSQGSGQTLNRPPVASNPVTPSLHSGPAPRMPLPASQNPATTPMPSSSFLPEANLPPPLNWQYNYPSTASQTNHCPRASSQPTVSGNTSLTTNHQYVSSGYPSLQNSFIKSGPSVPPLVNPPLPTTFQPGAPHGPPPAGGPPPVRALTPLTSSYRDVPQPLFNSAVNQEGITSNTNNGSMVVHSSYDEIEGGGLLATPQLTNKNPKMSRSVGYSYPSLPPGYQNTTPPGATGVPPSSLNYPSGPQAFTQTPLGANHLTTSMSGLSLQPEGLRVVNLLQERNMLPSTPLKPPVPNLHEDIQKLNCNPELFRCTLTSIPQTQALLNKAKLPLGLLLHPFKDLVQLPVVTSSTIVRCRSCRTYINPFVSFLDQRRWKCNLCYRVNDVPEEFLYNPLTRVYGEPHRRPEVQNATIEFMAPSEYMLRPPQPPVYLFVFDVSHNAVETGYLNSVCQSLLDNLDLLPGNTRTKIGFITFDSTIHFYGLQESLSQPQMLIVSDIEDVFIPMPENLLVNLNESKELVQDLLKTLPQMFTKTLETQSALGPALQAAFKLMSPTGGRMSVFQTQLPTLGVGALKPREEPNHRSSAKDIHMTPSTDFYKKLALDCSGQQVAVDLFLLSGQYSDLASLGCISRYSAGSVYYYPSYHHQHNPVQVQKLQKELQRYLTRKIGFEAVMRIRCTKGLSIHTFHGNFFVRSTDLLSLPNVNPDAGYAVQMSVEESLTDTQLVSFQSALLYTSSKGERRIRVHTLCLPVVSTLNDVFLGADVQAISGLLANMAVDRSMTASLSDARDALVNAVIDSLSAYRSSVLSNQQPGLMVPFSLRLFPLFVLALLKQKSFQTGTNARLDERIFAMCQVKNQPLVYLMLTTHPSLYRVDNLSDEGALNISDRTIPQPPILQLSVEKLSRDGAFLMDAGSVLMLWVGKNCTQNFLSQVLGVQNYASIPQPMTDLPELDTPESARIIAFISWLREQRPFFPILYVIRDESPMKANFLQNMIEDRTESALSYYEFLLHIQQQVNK
In short: as §1

TXNL1 = molecular target: T3, TXNL1 (UniProt O43396)
T3 sequence (whole entry): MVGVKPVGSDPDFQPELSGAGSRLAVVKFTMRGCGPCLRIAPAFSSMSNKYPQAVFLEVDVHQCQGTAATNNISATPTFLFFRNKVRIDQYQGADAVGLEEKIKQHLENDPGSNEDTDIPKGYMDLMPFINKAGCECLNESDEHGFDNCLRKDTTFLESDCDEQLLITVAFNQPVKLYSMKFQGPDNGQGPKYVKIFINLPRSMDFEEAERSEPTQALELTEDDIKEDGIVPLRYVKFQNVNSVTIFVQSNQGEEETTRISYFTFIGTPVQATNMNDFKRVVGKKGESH
In short: as §1

Nc1nc2c(ncn2[C@@H]2O[C@H](COP(=O)(O)OP(=O)(O)OP(=O)(O)O)[C@@H](O)[C@H]2O)c(=O)[nH]1 [guanosine triphosphate]
NP40-soluble protein abundance (GLA; concentration: 0.1mM): 1.04 ± 0.017 | NP40-soluble protein abundance (GLA; concentration: 0.5mM): 1.04 ± 0.018 | NP40-soluble protein abundance (GLA; concentration: 1mM): 1.01 ± 0.039 | NP40-soluble protein abundance (GLA; concentration: 2mM): 0.982 ± 0.068 | NP40-soluble protein abundance (GLA; concentration: 4mM): 0.985 ± 0.063 | NP40-soluble protein abundance (GLA; concentration: 6mM): 0.966 ± 0.087 | NP40-soluble protein abundance (GLA; concentration: 8mM): 0.983 ± 0.04 | NP40-soluble protein abundance (GLA; concentration: 10mM): 0.979 ± 0.048 | NP40-soluble protein abundance (SEC24A; concentration: 0.1mM): 0.974 ± 0.013 | NP40-soluble protein abundance (SEC24A; concentration: 0.5mM): 0.986 ± 0.021 | NP40-soluble protein abundance (SEC24A; concentration: 1mM): 0.926 ± 0.041 | NP40-soluble protein abundance (SEC24A; concentration: 2mM): 0.909 ± 0.026 | NP40-soluble protein abundance (SEC24A; concentration: 4mM): 0.957 ± 0.019 | NP40-soluble protein abundance (SEC24A; concentration: 6mM): 0.944 ± 0.02 | NP40-soluble protein abundance (SEC24A; concentration: 8mM): 0.909 ± 0.027 | NP40-soluble protein abundance (SEC24A; concentration: 10mM): 0.915 ± 0.036 | NP40-soluble protein abundance (TXNL1; concentration: 0.1mM): 0.993 ± 0.02 | NP40-soluble protein abundance (TXNL1; concentration: 0.5mM): 1.03 ± 0.064 | NP40-soluble protein abundance (TXNL1; concentration: 1mM): 1.02 ± 0.042 | NP40-soluble protein abundance (TXNL1; concentration: 2mM): 1.01 ± 0.07 | NP40-soluble protein abundance (TXNL1; concentration: 4mM): 1 ± 0.052 | NP40-soluble protein abundance (TXNL1; concentration: 6mM): 1.01 ± 0.046 | NP40-soluble protein abundance (TXNL1; concentration: 8mM): 1 ± 0.044 | NP40-soluble protein abundance (TXNL1; concentration: 10mM): 1.01 ± 0.054
